Source: PubChem (National Center for Advancing Translational Sciences (NCATS))
ALOX12 inh: blocks human arachidonate 12S-lipoxygenase | hit rate 1.1% among 580,000 | P18054 | Potency, µM (doses to about 108 µM), hits mostly inhibitors | purified 12hLO, xylenol orange hydroperoxide absorbance
Target sequence (P18054 whole entry, looked up): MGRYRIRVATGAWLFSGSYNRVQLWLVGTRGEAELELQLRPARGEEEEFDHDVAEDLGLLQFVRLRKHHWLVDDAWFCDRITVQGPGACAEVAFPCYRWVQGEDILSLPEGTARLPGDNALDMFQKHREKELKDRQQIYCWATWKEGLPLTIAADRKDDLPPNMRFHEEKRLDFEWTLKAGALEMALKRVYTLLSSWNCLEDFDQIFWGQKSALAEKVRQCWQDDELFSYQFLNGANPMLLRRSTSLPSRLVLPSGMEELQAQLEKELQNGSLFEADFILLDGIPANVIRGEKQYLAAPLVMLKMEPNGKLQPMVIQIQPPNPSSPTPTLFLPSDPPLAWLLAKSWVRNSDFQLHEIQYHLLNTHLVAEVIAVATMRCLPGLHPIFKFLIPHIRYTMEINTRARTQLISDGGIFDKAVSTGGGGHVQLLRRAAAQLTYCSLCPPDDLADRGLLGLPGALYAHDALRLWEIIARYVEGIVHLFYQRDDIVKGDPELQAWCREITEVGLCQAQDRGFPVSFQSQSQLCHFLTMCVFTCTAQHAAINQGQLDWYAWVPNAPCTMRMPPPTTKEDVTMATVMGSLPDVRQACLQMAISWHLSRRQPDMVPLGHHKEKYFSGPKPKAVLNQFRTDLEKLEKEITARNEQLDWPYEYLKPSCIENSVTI
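Purified human 12hLO at 150 nM in 25 mM Hepes, 0.01% Triton X-100, pH 7.0, preincubated 15 min at room temperature with compound. Reaction started with 40 uM arachidonic acid, 30 min at room temperature. Hydroperoxide measured by Fe-xylenol orange, 573/405 nm absorbance ratio.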
KB-3-1 cytotox: kills parental KB-3-1 adenocarcinoma cells | KB-3-1 viability, CellTiter-Glo ATP luminescence, 72 h | Potency, µM (highest dose often 46.1 µM), actives largely listed as cytotoxic | hit rate 1.4% among 400,000 | AID 1347075; note: nearly all actives have a fitted effect of over 60% in size
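Multi-concentration cytotoxicity screen in KB-3-1 cells grown in DMEM lacking phenol red with 10% FBS. After 72 h at 37 °C with compound, ATP-dependent luminescence was recorded.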
KB-V1 MDR tox: kills drug-selected multidrug resistant KB-V1 cells | KB-V1 MDR cells viability, CellTiter-Glo, 72 h | Potency, µM (doses to about 46.1 µM), actives largely listed as cytotoxic | hit rate 3.4% among 400,000 | AID 1347076; note: nearly all actives have a fitted effect of over 60% in size
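Cells of the MDR subline KB-V1 are plated, dosed with compound at multiple concentrations, and incubated 72 h at 37 degrees C; CellTiter-Glo is then added and luminescence read after 10 min.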
MCF10A rerep: induces DNA re-replication in MCF 10a normal breast cells; MCF 10A DNA re-replication, Hoechst nuclear intensity, 48 h; Potency, µM (top dose mostly 46.1 µM), hits mostly activators; hit rate 2.9% among 350,000; note: nearly all actives have a fitted effect of over 50% in size
PINK1 modulator: modulators of PINK1 expression; PINK1 immunofluorescence, high-content cytometry, 24 h; Potency, µM (highest dose often 76.6 µM), actives largely listed as activators; hit rate 0.2% among 410,000; AID 624263; active = well fitted activation curve with a large enough effect; inconclusive = small, poorly fitted or top-dose-only effect; cell line not stated here; note: nearly all actives have a fitted effect of over 65% in size
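Compound titrations (5 concentrations, 24 h) on a stable cell line; DMSO and CCCP controls. Endpoint: fixed-cell PINK1 immunofluorescence with mitochondrial, cell and nuclear markers, scanned by microplate cytometer.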
SW480 rerep: inducers of DNA re-replication in SW480 colon cancer cells; Potency, µM (titrated, usually from 46.1 µM), usual class: activators; SW480 DNA re-replication, Hoechst DNA content imaging, 48 h; AID 624297; hit rate 1.8% among 340,000; note: nearly all actives have a fitted effect of over 55% in size
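DNA re-replication was detected as more nuclei of elevated Hoechst intensity after 48 hr exposure to compound (23 nL pinned per well of 250 cells).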
Numbers stand for hits; – = inactive; ? = inconclusive; · = no result given; ! = not confirmed by another sample; [ ] = another dose, or the depositor's remark. The list is not random: actives were taken first. Their share in the collection is about 5.8%. Unless noted, calls come from the whole dose curve; as a rule, active = well fitted curve in the direction sought with a large enough effect; inconclusive = small, poorly fitted or top-dose-only effect, or another doubt; inactive = no such curve, though single readings can be large; an effect the other way counts as inactive or inconclusive.

SMILES | ALOX12 inh | KB-3-1 cytotox | KB-V1 MDR tox | MCF10A rerep | PINK1 modulator | SW480 rerep
O=C(CN1c2ccccc2Sc2ccccc21)NNC(=S)Nc1ccc(Cl)cc1 | 14.1µM | – | – | ? | ? | –
Cc1nc2ccccc2nc1SCC(=O)N1CCCCC1 | – | · | · | · | · | ·
COC1=CC(=O)c2c(ccc3ncnc(N)c23)C1=O | ? | 2.1µM | 1.8µM | – | – | ?
O=C(CSc1nnc(-c2ccccc2O)n1Cc1ccccc1)NNC(=O)c1ccccc1O | – | ? | – | – | – | ·
N#CCN1CCNCC1 | – | · | · | · | · | ·
c1ccc(-c2cc3c(N4CCN(c5ncccn5)CC4)ncnc3s2)cc1 | – | – | ? | ? | – | –
CC(C)c1nc(SCC(=O)Nc2nc3c(s2)CCCC3)c2ccccc2n1 | – | – | 14.6µM | ? | · | ?
COc1ccc(CN2C[C@H]3CCCN3c3cc(Br)ccc3S2(=O)=O)cc1 | · | 1.8µM | ? | 1.2µM | – | 1.6µM
Cc1ccc(Cc2c(C3CCCCC3)nc3ccc(C)cn23)cc1 | ? | – | – | · | ? | ·
CCN(CC)c1c([N+](=O)[O-])ncn1C | – | – | – | – | – | –
CCCCc1nnc2sc(-c3ccc(OC)c(OC)c3)nn12 | – | · | · | · | · | ·
O=C(O)c1ccccc1C(=O)Nc1cccc([N+](=O)[O-])c1 | – | – | – | – | – | –
COc1ccc(-c2cc(NC(C)=O)c3ncc(-c4ccc(OC)c(OC)c4)n3c2)cc1OC | ? | ? | 12µM | · | – | ·
CCN(CC)C(=O)c1cccc(-c2ccc(OCCn3ccnc3)cc2)c1 | – | · | · | · | · | ·
CN(C)/C=N/c1ncc(C(=O)c2ccccc2)s1 | – | – | – | –[0.0737 µM] | – | –
O=[N+]([O-])c1ccc(S(=O)(=O)Nc2nc3ccccc3nc2Nc2ccccc2)cc1 | – | – | 5.2µM | – | 35µM | –
Cc1ccc2c(=O)cc(C(=O)Nc3nnc(C(C)C)s3)oc2c1 | – | · | · | · | · | ·
CCCCc1ncc(-c2c(-c3ccccc3)ncn2CCC2CCCN2C)[nH]1 (stereo unspecified) | – | · | · | · | · | ·
CCCNC(=O)[C@@H]1CCCN1[C@@H](C(=O)NC)c1ccc(OC)cc1 | 10µM | · | · | · | · | ·
O=C(Nc1ccccc1F)N1CC2CCC(C1)N2Cc1cccc(-c2ccsc2)c1 | –[6.33 µM] | · | · | · | · | ·
CCOC(=O)c1c(NC(=O)CSc2nncs2)sc(C)c1C | – | – | – | – | – | –
CCOc1ccc(S(=O)(=O)Nc2ccc(O)c(Sc3ncn[nH]3)c2)cc1 | – | – | – | – | – | –
Cc1ccc(/C=N/NC(=O)c2nnn(-c3nonc3N)c2CSc2ccccc2)s1 | – | – | – | 20.6µM | – | 13µM
Cc1ccc(S(=O)(=O)CC(=O)c2ccc(F)cc2)cc1 | – | · | · | · | · | ·
COc1ccc2nc(C)c(C(=O)N(C)CC34CC5CC(CC(C5)C3)C4)cc2c1 | – | · | · | · | · | ·
SMILES | ALOX12 inh | KB-3-1 cytotox | KB-V1 MDR tox | MCF10A rerep | PINK1 modulator | SW480 rerep
CC1(C)CC[C@]2(C(=O)n3ccnc3)CC[C@]3(C)[C@H](C(=O)C=C4[C@@]5(C)C=C(C#N)C(=O)C(C)(C)[C@@H]5CC[C@]43C)[C@@H]2C1 | ? | ? | ? | 0.52µM | – | ?
NC(=O)CN1CCN(c2nc3ccccc3nc2NS(=O)(=O)c2cccc(Cl)c2)CC1 | – | · | · | · | · | ·
CC(=O)Nc1cc(-c2ccc(F)cc2)cn2c(-c3ccc(F)c(Cl)c3)cnc12 | ? | – | – | · | – | ·
O=C(c1ccc(Cl)cc1)c1cc([N+](=O)[O-])ccc1N1CCOCC1 | – | ? | 1.84µM | ? | – | 0.651µM
Cc1cc(N2C(=O)C(O)=C(C(=O)c3cc4ccccc4o3)C2c2ccc(Br)cc2)no1 (stereo unspecified) | 39.8µM | – | – | ? | – | –
O=C(Nc1ccccc1)NC1(C(=O)N2CCN(c3ncccn3)CC2)CCCCC1 | – | – | – | – | – | –
COc1cc(NC(=O)Cn2nc(C(F)(F)F)c3c2CCC3)cc(OC)c1OC | – | 16.4µM | – | · | – | ·
COc1cc2c(=O)n(Cc3ccccc3)c(=O)n(CC(=O)NCC3CCCO3)c2cc1OC (stereo unspecified) | – | – | 21µM | – | – | –
Oc1c(Cl)cc(Cl)cc1/C=N/NC(=S)NC1CC2C=CC1C2 (stereo unspecified) | ? | ? | – | 7.3µM | – | 18µM
CN(Cc1ccccc1)C(=O)CC(c1ccccc1)c1cc(Cl)ccc1O (stereo unspecified) | – | ? | 13µM | ? | – | ?
Cc1cc(C)nc(/N=C(\N)Nc2cccc(OCc3ccccc3)c2)n1 | ? | ? | 5.8µM | 13µM | ? | ?
Nc1ccc2cc(S(=O)(=O)O)cc(S(=O)(=O)O)c2c1 | – | · | · | · | · | ·
Cc1cccc(Cn2c(Cc3ccccc3)nc3ccccc32)c1 | – | – | 20.6µM! | – | – | –
COc1ccc(N(C(C)C(=O)N/N=C/c2ccc(OCC(C)C)cc2)S(C)(=O)=O)cc1 (stereo unspecified) | – | – | ? | – | – | 4.1µM
COc1ccccc1CNn1c(-c2cccc(C)c2)nc2ccccc2c1=O | – | – | 23µM | – | – | –
CCOC(=O)N1CCN(C(c2ccnc3ccccc23)c2nnnn2-c2ccc3c(c2)OCCO3)CC1 (stereo unspecified) | – | ? | 18µM | · | – | ·
CCCCCCN[C@H]1CCC2C3CC=C4C[C@@H](O)CC[C@]4(C)C3CC[C@@]21C (stereo partly specified) | ? | ? | ? | ? | – | 8.2µM
CCc1ccc(-c2noc(CCC(=O)Nc3nc4ccccc4n3CC)n2)cc1 | – | · | · | · | · | ·
COc1ccc(CN2CCCC23Cc2ccccc2N([S+](C)(=O)[O-])C3)cc1 (stereo unspecified) | –[6.33 µM] | · | · | · | · | ·
O=C(O)/C(=C\c1ccc(Cl)c([N+](=O)[O-])c1)c1ccc(S(=O)(=O)N2CCCCC2)s1 | ? | – | – | – | – | –
CCc1ccc(Nc2nnc(SCC(=O)Nc3ccnn3C3CCCC3)s2)cc1 | – | · | · | · | · | ·
C=CCN1C(=O)c2ccccc2NC1c1ccc(Br)s1 (stereo unspecified) | – | – | ? | – | – | –
COc1cccc(Nc2ncc(-c3cccnc3)c3c2OCC3)c1 | – | · | · | · | · | ·
CCc1c(C(=O)Nc2ccccc2)c(C)[nH]c(=S)c1C#N | 3.98µM | – | – | – | · | –
CCCCN(CCCC)C(=O)c1csc(Br)c1 | – | · | · | · | · | ·
SMILES | ALOX12 inh | KB-3-1 cytotox | KB-V1 MDR tox | MCF10A rerep | PINK1 modulator | SW480 rerep
COc1ccccc1C(=O)Nc1ccc(N2CCN(C(=O)CC(C)C)CC2)cc1 | – | · | · | · | · | ·
CSC1=N/C(=C\c2ccc(Br)o2)C(=O)S1 | ? | – | ? | – | – | –
S=c1[nH]nc(-c2ccncc2)n1Cc1ccco1 | ? | – | – | – | – | –
CCCc1cc(-n2ccnc2C)n2c(nc3ccccc32)c1C#N | – | – | – | – | – | ?
O=C(Nc1nnc(SCc2ccc(F)cc2)s1)c1ccccn1 | – | ? | ? | ? | – | 13µM
Cc1cccc(/C=C/c2onc(C)c2[N+](=O)[O-])n1 | – | 10µM | ? | 7.3µM | – | ?
Cc1oc(-c2ccccc2)nc1C(=O)NCc1ccccc1 | 17.8µM | · | · | · | · | ·
Cc1onc(-c2ccccc2Cl)c1C(=O)N1CCN(C)CC1 | – | – | – | – | – | –
Fc1cccc(Nc2nc(-c3ccccc3)no2)c1 | 35µM | · | · | · | · | ·
